GDH-TPI counter-1 – counter-screen for M. tuberculosis FBA inhibitors: GDH-TPI coupled enzymes | GDH-TPI coupled enzyme counterscreen, NADH absorbance | inhibition, % at 4.8 µM | 360,000 tested, 1.2% active | AID 588335; in the data active = inhibition above about 30%
3CLpro inhibitor – SARS-CoV 3CLpro protease inhibition; P0C6X7; recombinant SARS-CoV 3CLpro, quenched FRET peptide cleavage; inhibition, % at 6 µM; 290,000 tested, 0.14% active; AID 1706; in the data active = inhibition above about 12%
PrPC TRFRET – cell surface PrPC inhibition, primary TR-FRET screen | TR-FRET read-out | 370,000 tested, 0.43% active | P04156 | inhibition, % at 13.8 µM | AID 720596; in the data active = inhibition above about 24%
Vc quorum ag – inducers of Vibrio cholerae quorum light production without autoinducers. 350,000 tested, 0.16% active. V. cholerae BH1578 lux reporter, luminescence, 6 h. activation, % at 18.7 µM; in the data active = activation mostly above about 9.7%, no sharp cut-off
FBA Mtb inh – inhibits M. tuberculosis FBA enzyme | purified M. tuberculosis FBA, fluorescence read-out | 360,000 tested, 2.3% active | AID 588726 | inhibition, % at 1 µM
Target sequence (P9WQA3 whole entry, looked up): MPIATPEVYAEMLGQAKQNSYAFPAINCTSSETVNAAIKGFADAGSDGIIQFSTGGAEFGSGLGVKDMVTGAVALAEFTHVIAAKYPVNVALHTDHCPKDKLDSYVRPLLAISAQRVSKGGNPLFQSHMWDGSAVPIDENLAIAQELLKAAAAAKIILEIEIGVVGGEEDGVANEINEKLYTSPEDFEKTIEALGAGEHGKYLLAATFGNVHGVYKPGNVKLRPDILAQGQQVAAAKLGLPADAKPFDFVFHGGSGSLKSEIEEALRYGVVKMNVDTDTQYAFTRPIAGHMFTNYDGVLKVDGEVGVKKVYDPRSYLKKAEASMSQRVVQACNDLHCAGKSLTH
Mtb FBA inh conf – Mtb FBA inhibition, confirmed; shares compounds with FBA Mtb inh; purified M. tuberculosis FBA, fluorescence read-out; inhibition, % at 1 µM; 5,600 tested, 78% active; AID 651616
GDH-TPI counter-2 – counter-screen for M. tuberculosis FBA inhibitors: GDH-TPI coupled enzyme inhibition; GDH-TPI coupled enzyme counterscreen, fluorescence; inhibition, % at 1 µM; 5,600 tested, 81% active; shares compounds with FBA Mtb inh; in the data active = inhibition above about 10%
Hits are given with their value. Compounds with a hit are over-represented: about 3.9% of the library has one in this group of screens. Rule as the data show it, unless noted: active = inhibition above about 27%; inactive = the rest.

`O=C(Nc1ccccc1)N1CC=C(c2ccccc2)CC1` gave 3CLpro inhibitor inactive.
`CCCCCCCCN1C(=O)[C@@H](CC(=O)N2CCN(C(=O)c3ccco3)CC2)C[C@@]2(C(=O)OC)C1=C[C@H](C(C)C)O[C@@H]2C1CC1` gave PrPC TRFRET inactive.
For CC[C@H](C)Cc1cn([C@@H](CCCCNC(=O)OC(C)(C)C)C(=O)NCCCCCCCCCCC(=O)N2CCN(C(=O)OC(C)(C)C)CC2)nn1 the results were GDH-TPI counter-1 inactive, PrPC TRFRET inactive, Vc quorum ag inactive, FBA Mtb inh 106.2, Mtb FBA inh conf 66.3 and GDH-TPI counter-2 48.1.
For CCN(CC)S(=O)(=O)c1ccc(C(=O)OCC(=O)Nc2ccc(-c3nc4ccc(C)cc4s3)cc2)cc1 the results were GDH-TPI counter-1 inactive, 3CLpro inhibitor inactive, PrPC TRFRET inactive, Vc quorum ag inactive, FBA Mtb inh 28.3, Mtb FBA inh conf inactive and GDH-TPI counter-2 inactive.
CCOc1cc(C(C(=O)NCC2CCCO2)N(C(=O)Cn2nnc3ccccc32)c2ccc(C(C)=O)cc2)ccc1O (centres undefined) was read as GDH-TPI counter-1 inactive, 3CLpro inhibitor inactive, PrPC TRFRET inactive, Vc quorum ag inactive and FBA Mtb inh inactive.
For Cc1cc(=O)oc2cc(OCC(=O)OCC(=O)Nc3ccccc3C(C)C)ccc12 the results were GDH-TPI counter-1 inactive, 3CLpro inhibitor inactive, PrPC TRFRET inactive, Vc quorum ag inactive and FBA Mtb inh inactive.
For N#C/C(=C\c1c(N2CCCCCC2)nc2ccccn2c1=O)C(N)=O the results were GDH-TPI counter-1 inactive, 3CLpro inhibitor inactive, PrPC TRFRET inactive, Vc quorum ag inactive and FBA Mtb inh inactive.
O=c1c(-c2ccccc2)nc2ccccc2n1C(c1ccccn1)c1nc2ccccc2[nH]1 (centres undefined) was read as PrPC TRFRET inactive.
CCCc1cc(=O)oc2cc(C)cc(OCC(=O)NCCCn3ccnc3)c12 was read as GDH-TPI counter-1 inactive, 3CLpro inhibitor inactive, PrPC TRFRET inactive, Vc quorum ag inactive, FBA Mtb inh 57, Mtb FBA inh conf 88 and GDH-TPI counter-2 65.
For c1csc(-c2nc3ccccn3c2NC2CCCCC2)c1 the results were GDH-TPI counter-1 inactive, 3CLpro inhibitor inactive, PrPC TRFRET inactive, Vc quorum ag inactive, FBA Mtb inh 43, Mtb FBA inh conf inactive and GDH-TPI counter-2 inactive.
O=C1c2nccnc2C(=O)N1c1ccc(F)cc1 was read as GDH-TPI counter-1 inactive, 3CLpro inhibitor inactive, PrPC TRFRET inactive, Vc quorum ag inactive and FBA Mtb inh inactive.
Screening CCCOc1ccccc1C1NC(=O)NC(C)=C1C(=O)OCCOCC (centres undefined) returned GDH-TPI counter-1 inactive, 3CLpro inhibitor inactive, PrPC TRFRET inactive and FBA Mtb inh inactive.
For CCOC(=O)c1cc(-c2ccc(C#N)cc2)nc2c1c(C)nn2CCC#N the results were GDH-TPI counter-1 inactive, 3CLpro inhibitor inactive, PrPC TRFRET inactive, Vc quorum ag inactive and FBA Mtb inh inactive.
Screening CC1(C)Oc2ccc3ccc(=O)oc3c2/C(=C/O)C1=O returned GDH-TPI counter-1 inactive, 3CLpro inhibitor inactive, PrPC TRFRET inactive, Vc quorum ag inactive, FBA Mtb inh 44, Mtb FBA inh conf 153 and GDH-TPI counter-2 119.
Screening O=C(N/N=C/c1ccco1)c1ccc(NC(=O)c2ccccc2Cl)cc1 returned GDH-TPI counter-1 inactive, 3CLpro inhibitor inactive, PrPC TRFRET inactive, Vc quorum ag inactive and FBA Mtb inh inactive.
Cc1c(C)c2ccc(OCC(=O)NCCCN3CCCC3=O)cc2oc1=O was read as GDH-TPI counter-1 inactive, 3CLpro inhibitor inactive, PrPC TRFRET inactive, Vc quorum ag inactive, FBA Mtb inh 87, Mtb FBA inh conf 56 and GDH-TPI counter-2 46.
For CC(=O)c1cccc(NC(=S)Nc2cccc3ccccc23)c1 the results were GDH-TPI counter-1 inactive, 3CLpro inhibitor inactive, PrPC TRFRET inactive, Vc quorum ag inactive, FBA Mtb inh 42, Mtb FBA inh conf 63 and GDH-TPI counter-2 33.
COCCn1c(C)cc(C(=O)COC(=O)c2ccc(Br)o2)c1C was read as GDH-TPI counter-1 inactive, 3CLpro inhibitor inactive, PrPC TRFRET inactive, Vc quorum ag inactive and FBA Mtb inh inactive.
`c1cnc2nc(CSc3ncn[nH]3)cn2c1` gave GDH-TPI counter-1 inactive, 3CLpro inhibitor inactive, PrPC TRFRET inactive, Vc quorum ag inactive, FBA Mtb inh 88, Mtb FBA inh conf 184 and GDH-TPI counter-2 144.
Screening C=CCNC(=O)c1cc(-c2cccnc2)nc2ccccc12 returned GDH-TPI counter-1 inactive, 3CLpro inhibitor inactive, PrPC TRFRET inactive, Vc quorum ag inactive and FBA Mtb inh inactive.
Screening CCOc1ccc(NC(=O)CN(C)C(=O)c2cc(-c3ccc(OC)cc3)nc3ccccc23)cc1OCC returned GDH-TPI counter-1 inactive, PrPC TRFRET inactive, Vc quorum ag inactive, FBA Mtb inh 28, Mtb FBA inh conf 51 and GDH-TPI counter-2 39.
Brc1ccsc1/C=N/Nc1ccccc1 was read as GDH-TPI counter-1 inactive, PrPC TRFRET inactive, Vc quorum ag inactive and FBA Mtb inh inactive.
CC1CCCCN1CCNC(=O)c1cnn2ccccc12 (centres undefined) was read as GDH-TPI counter-1 inactive, 3CLpro inhibitor inactive, PrPC TRFRET inactive, Vc quorum ag inactive, FBA Mtb inh 40, Mtb FBA inh conf inactive and GDH-TPI counter-2 14.
Screening CCOC(=O)c1cn(C2CC2)c2c(F)c(NCCCN(C)C)c(F)cc2c1=O returned GDH-TPI counter-1 inactive, PrPC TRFRET inactive, Vc quorum ag inactive, FBA Mtb inh 70, Mtb FBA inh conf 134 and GDH-TPI counter-2 79.
For O=C(O)CSc1nc(-c2ccccc2)c(-c2ccccc2)[nH]1 the results were GDH-TPI counter-1 inactive, 3CLpro inhibitor inactive, PrPC TRFRET inactive, Vc quorum ag inactive, FBA Mtb inh 28.7, Mtb FBA inh conf inactive and GDH-TPI counter-2 inactive.
Screening C[C@H](CO)N1C[C@H](C)[C@H](CN(C)C(=O)Cc2ccncc2)Oc2ncc(Br)cc2C1=O returned GDH-TPI counter-1 inactive, PrPC TRFRET inactive, Vc quorum ag inactive and FBA Mtb inh inactive.
`CC(=O)OCC1OC(Sc2cccc3cccnc23)C(OC(C)=O)C(OC(C)=O)C1OC(C)=O` (centres undefined) gave GDH-TPI counter-1 inactive, 3CLpro inhibitor inactive, PrPC TRFRET inactive, Vc quorum ag inactive, FBA Mtb inh 36, Mtb FBA inh conf active and GDH-TPI counter-2 159.
Screening CC1=CC(C)(C)N(C(=O)C(C)N2C(=O)c3ccccc3C2=O)c2ccc(C)cc21 (centres undefined) returned GDH-TPI counter-1 inactive, 3CLpro inhibitor inactive, PrPC TRFRET inactive and FBA Mtb inh inactive.
For Cc1ccc2nc(NC(=O)COC(=O)c3cccnc3)sc2c1 the results were GDH-TPI counter-1 inactive, PrPC TRFRET inactive, Vc quorum ag inactive and FBA Mtb inh inactive.
CCCc1cc(=O)oc2cc(C)cc(OCC(=O)NCc3ccccn3)c12 was read as GDH-TPI counter-1 inactive, 3CLpro inhibitor inactive, PrPC TRFRET inactive, Vc quorum ag inactive, FBA Mtb inh 54.8, Mtb FBA inh conf 28.5 and GDH-TPI counter-2 32.3.
For CC(C)(C)C(=O)N1CCC[C@]2(CC[C@H](CCC#N)O2)C1 the results were PrPC TRFRET inactive.

Screening data: PubChem BioAssay, several laboratories
